Compound activity (PubChem)
Shown are actives, neighbours in structure and some others; about 2.3% of the full set was active somewhere.
CCT modulator: changes cytosolic chaperonin activity | 360,000 compounds, 0.3% hits | purified chaperonin ATPase assay, HTRF ADP detection, 30 min | activity change, % (no concentration beside the values), hits read low; in the data active means activity change below about -30%; further: on the % scale 0 is the no-effect control and ±100 the full control effect
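TRiC (40 or 20 nM final, by batch activity) in 30 mM Tris pH 7.4, 100 mM KCl, 5 mM MgCl2, 1 mM DTT was treated with compound at 76 uM single dose, then 10 uM ATP, 30 min at 37 °C. ADP was read by HTRF Transcreener.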
aSyn rescue: alpha-synuclein toxicity inhibition in yeast; Yeast expressing alpha-synuclein, growth rescue, BacTiter-Glo, 24 h; Potency, µM (series often up to 46.1 µM), for inactives: top-dose growth rescue (activation), hits mostly activators; 370,000 compounds, 0.14% hits; AID 652106; further: potency means the concentration at half of the fitted maximal effect; % of control where 0% means no effect; nearly all actives have a fitted effect of over 65% in size
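Rescue of yeast growth: cells expressing toxic alpha-synuclein, induced in galactose at OD600 0.02, incubated with compound 24 h at 30 C. ATP luminescence quantified growth; inhibitors of toxicity appear as activators.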
FUS yeast rescue: suppressors of FUS proteinopathy in yeast; AID 1347120; Potency, µM (top dose mostly 76.6 µM), hits mostly activators; S. cerevisiae FUS-expressing, growth rescue, OD600, 24 h; 390,000 compounds, 0.24% hits;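 further: potency means the concentration at half of the fitted maximal effect; plate controls were DMSO vehicle for no effect and reference control for full effect; nearly all actives have a fitted effect of over 55% in size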
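Yeast expressing FUS under galactose induction, OD 0.005 in 2% galactose medium; compounds in a dilution series, 24 h at 30C. Growth rescue by absorbance at 600 nm; CP55940 positive control, DMSO negative.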
TDP-43 yeast inh: inhibitors of TDP-43 toxicity in yeast; TDP-43 expressing yeast growth rescue, BacTiter-Glo, 24 h; Potency, µM (series often up to 46.1 µM), inactives show top-dose growth rescue (activation), actives largely listed as activators; 410,000 compounds, 1.8% hits; AID 652104; further: potency means the concentration at half of the fitted maximal effect; % of control where 0% means no effect; nearly all actives have a fitted effect of over 50% in size
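Luminescence from BacTiter-Glo reports growth of TDP-43-expressing yeast after 24 hr at 30 deg C with compound. Cells were raffinose-pregrown to mid-log, then seeded in galactose medium at OD600=0.02.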
Abeta yeast res: A-beta toxicity reversal in yeast; AID 1347071; yeast expressing A-beta42, growth rescue, OD600, 48 h; response scale: 0% DMSO, 100% iron-clioquinol control; Potency, µM (highest dose often 46.1 µM), actives largely listed as activators; 410,000 compounds, 0.063% hits; further: potency means the concentration at half of the fitted maximal effect; nearly all actives have a fitted effect of over 55% in size
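Yeast A-beta toxicity model in growth medium with pinned compounds, 48 h at 30 C; growth read as absorbance at 600 nm. Normalized to FeCl3/clioquinol equimolar mix (positive) and DMSO (negative).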
MmCpn inh: M. maripaludis TRiC chaperonin inhibition | purified Mm-Cpn ATPase, ADP Transcreener TR-FRET | Potency, µM (highest dose often 76.9 µM), without a hit: at the top dose activity, negative = inhibition, most hits filed as inhibitors | 330,000 compounds, 0.031% hits; further: potency means the concentration at half of the fitted maximal effect; on the % scale 0 is the no-effect control and ±100 the full control effect; nearly all actives have a fitted effect of over 80% in size
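25 nM Mm-CPN + cpd, 10 min 37°C; + 10 uM ATP, 30 min 37°C; buffer 30 mM Tris pH 7.4, 100 mM KCl, 5 mM MgCl2, 1 mM DTT; Transcreener ADP HTRF detection 30 min RT.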
* = called active by the depositor; i = inactive; ? = inconclusive; . = not tested or not shown; ! = not confirmed by another sample; [ ] = remark or other dose. Unless noted, the call rests on the fitted dose curve; in most records, active means well fitted curve in the direction sought with a large enough effect; inconclusive means small, poorly fitted or top-dose-only effect, or another doubt; inactive means no such curve, though single readings can be large; an effect the other way counts as inactive or inconclusive.

SMILES | CCT modulator | aSyn rescue | FUS yeast rescue | TDP-43 yeast inh | Abeta yeast res | MmCpn inh
O=C(COC(=O)c1ccc2c(c1[N+](=O)[O-])C(=O)c1ccccc1C2=O)NC1CC1 | 1.4 | -45.5% | i | 3.55µM* | i | -1.4%
Cc1ccc(S(=O)(=O)N2CCCC(C(=O)Nc3c(C)n(C)n(-c4ccccc4)c3=O)C2)cc1 (configuration not stated) | . | . | i | . | . | .
COc1ccc(OCCCn2c(CCNC(=O)C3CCCCC3)nc3ccccc32)cc1 | . | 10.7% | . | . | . | .
O=C(Oc1cccc(-n2cnnn2)c1)C1CCCCC1 | -2.0 | . | i | 11.2µM* | i | 0.5%
CN(C)c1ccc(C(=O)N2CCNC(=O)C2CC(=O)Nc2ccc(F)cc2)cc1 (configuration not stated) | 2.3 | -0.9% | i | ? | i | -1.2%
CC(=O)c1cccc(NC(=O)CSc2nnc3ccc(-c4ccc(Cl)cc4)nn23)c1 | . | . | i | 8.8% | i | .
O=C(C[n+]1cccc(Br)c1)c1cccc([N+](=O)[O-])c1 | . | 6.9% | . | . | . | .
CCOc1ccc(-c2nc(CSCC(=O)N3CCN(c4cccc(C(F)(F)F)c4)CC3)c(C)o2)cc1 | . | . | 22.4µM* | 8.9% | i | .
c1ccc(NC2=NCCN2CCCC2CCCCC2)cc1 | 1.1 | 15.8µM* | i | 0.0% | i | 0.4%
COc1ccccc1-c1cc(C(F)(F)F)nc(S(C)(=O)=O)n1 | 1.6 | -22.0% | i | 35.5µM* | i | ?
CC(C)(C)N1C(=O)[C@H]2[C@@H](c3ccc(Br)cc3)N3C(=O)N(c4cccc(Cl)c4)C(=O)[C@@]3(Cc3ccccc3)[C@H]2C1=O | -2.1 | 10.5% | 12.6µM* | -0.4% | i | -0.5%
CCOC(=O)c1ccccc1NC(=O)COC(=O)c1cc([N+](=O)[O-])ccc1N1CCOCC1 | -0.7 | 4.2% | i | 17.8µM* | i | 0.8%
CCOC(=O)c1c(-c2cccc([N+](=O)[O-])c2)csc1N | -2.4 | 3.4% | ? | 17.8µM* | i | -0.1%
CCCCn1c(SCc2nc3ccccc3s2)nc2ccccc2c1=O | -0.9 | 5.9% | . | ? | i | -5.1%
Nc1cc(N2CCCC2)c(Cl)cc1[N+](=O)[O-] | -1.7 | 15.9% | i | 11.2µM* | i | 0.2%
O=C(Cn1ncc2c1-c1ccccc1OC2)Nc1nc2ccccc2s1 | -1.6 | -8.3% | i | 14.1µM* | i | 1.8%
Cn1c(=O)c(=O)n(C)c2cc([N+](=O)[O-])c([N+](=O)[O-])cc21 | -32.5* | -1.2% | i | 15.6% | i | -2.7%
Cc1cc(NS(=O)(=O)c2ccc(C(C)C)cc2)no1 | 0.9 | 8.1% | i | 14.1µM* | ? | -0.9%
Nc1nc[nH]c(=O)c1N | . | -2.9% | . | . | . | .
O=[N+]([O-])c1ccccc1/C=N/n1c(C2CCCCC2)n[nH]c1=S | -3.2 | 2.9% | i | 31.6µM* | i | 4.6%
COc1ccc(Br)cc1CNC(=O)CCC(=O)N1CCSc2ccccc21 | -1.0 | -1.1% | ? | 22.4µM*! | i | -0.9%
COc1cc2ccccc2cc1C(=O)N1CCN(c2nc3ccc(F)cc3s2)CC1 | . | . | i | 12.6µM* | i | .
CC(NC(=O)c1ccc(N2Cc3ccccc3Oc3ncccc32)s1)c1ccccc1 (configuration not stated) | . | . | i | 22.6% | i | .
O=C(COc1ccc(Cl)cc1)c1ccc(O)cc1O | -0.4 | -8.2% | i | -21.8% | i | -6.7%
CC1CCN(S(=O)(=O)c2ccc(C(=O)Nc3nnc(C4CC4)o3)cc2)CC1 | -2.4 | 17.8µM* | ? | ? | 12.6µM* | 1.4%
CC(C)n1nnnc1C1(C)CSCC(=O)N1Cc1cccc(F)c1 (configuration not stated) | . | . | i | . | . | .
COc1ccc(O)c(-c2cc(-c3ccccc3[N+](=O)[O-])[nH]n2)c1 | 2.5 | 3.5% | i | 20.2% | i | 0.5%
CC(C)(C)NC(=O)CSc1nc(O)cc(=O)n1-c1ccccc1 | -3.0 | -3.2% | i | 8.5% | i | -1.1%
O=C(CCl)N1c2ccccc2SCC1c1ccccc1 (configuration not stated) | -0.4 | -1.7% | i | 7.94µM* | i | -0.3%
CCOC(=O)c1ccc(NC(=O)CSc2c3c(nc4cc(Cl)ccc24)CCCC3)cc1 | . | . | i | 15.8µM* | i | .
